High-throughput results as filed in PubChem BioAssay.
The list is not random: actives were taken first. Their share in the collection is about 11%.
3T3 cytotox = kills NIH 3T3 cells. AID 1345082. 4.3% of 94,000 active. NIH 3T3 viability, CellTiter-Glo ATP luminescence, 48-72 h. Potency, µM (series often up to 96.7 µM), for the others: at the highest dose activity change, negative = cytotoxicity, most hits filed as inhibitors; note: nearly all actives have a fitted effect of over 55% in size
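NIH 3T3 cells at 400 cells/well received 23 nL of compound by pintool and were incubated 48 or 72 h at 37 °C. Viability was read as ATP-coupled CellTiter-Glo luminescence.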
NPR1 antag = antagonists of human natriuretic peptide receptor Npr1. HEK293 hNpr1 GloSensor cGMP, ANP-stimulated luminescence. Potency, µM (highest dose often 46.3 µM), for inactives: at the top dose activity change, negative = inhibition, most hits filed as inhibitors. 1.6% of 76,000 active. AID 1347048; calls by dose curve; note: nearly all actives have a fitted effect of over 60% in size
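HEK293 cells stably expressing human Npr1 and cGMP GloSensor pGS-40F, loaded 2 h with 2% GloSensor reagent, given compound 30 min at room temperature. Luminescence read before and 20 min after 0.1 nM hNppA.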
HEK cytotox = HEK 293 cell cytotoxicity | 6.6% of 94,000 active | Potency, µM (highest dose often 115 µM), inactives show at the highest dose activity change, negative = cytotoxicity, usual class: inhibitors | HEK 293 viability, ATP luminescence (CellTiter-Glo), 48-72 h; note: nearly all actives have a fitted effect of over 60% in size
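HEK 293 cells at 250 cells/well were exposed to compounds by pintool transfer for 48 or 72 hr at 37 degree Celsius, 5% CO2. Viability was read as ATP-coupled luminescence with CellTiter-Glo after 10 min at room temperature.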
FLuc inh = Photinus pyralis luciferase inhibition. P08659. 2.5% of 76,000 active. AID 1347043. Potency, µM (highest dose often 115 µM), most hits filed as inhibitors. purified P. pyralis luciferase, luminescence, biochemical; note: nearly all actives have a fitted effect of over 65% in size
Target sequence (P08659 whole entry, looked up): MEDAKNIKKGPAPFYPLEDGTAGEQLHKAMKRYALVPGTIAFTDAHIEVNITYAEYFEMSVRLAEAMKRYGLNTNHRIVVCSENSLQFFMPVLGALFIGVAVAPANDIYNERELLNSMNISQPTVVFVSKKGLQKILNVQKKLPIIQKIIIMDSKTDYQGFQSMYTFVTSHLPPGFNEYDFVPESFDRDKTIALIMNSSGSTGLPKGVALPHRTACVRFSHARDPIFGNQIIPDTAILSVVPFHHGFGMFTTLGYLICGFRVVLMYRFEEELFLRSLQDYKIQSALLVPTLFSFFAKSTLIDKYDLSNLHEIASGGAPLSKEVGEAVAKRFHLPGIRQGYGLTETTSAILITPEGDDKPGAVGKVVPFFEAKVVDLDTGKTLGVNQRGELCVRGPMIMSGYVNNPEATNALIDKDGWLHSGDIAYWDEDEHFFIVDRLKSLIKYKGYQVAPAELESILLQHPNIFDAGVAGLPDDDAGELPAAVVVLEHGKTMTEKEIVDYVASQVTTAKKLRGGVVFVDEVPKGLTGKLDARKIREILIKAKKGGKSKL
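FLuc 10nM, D-luciferin 10uM, ATP 10uM, Mg acetate 10mM, Tris acetate pH 7.5, Tween/BSA; cpd qHTS; enzyme added last; CCD luminescence.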
* hit, by the source's call; [ ] = dose if it differs, or a comment. Unless noted, calls come from the whole dose curve; as a rule, active = well fitted curve in the direction sought with a large enough effect; inconclusive = small, poorly fitted or top-dose-only effect, or another doubt; inactive = no such curve, though single readings can be large; an effect the other way counts as inactive or inconclusive. % is set by controls: 0 for no effect and ±100 for the full control effect; potency is the fitted concentration of half-maximal effect.

Screening S=C(NC1CCCCC1)N[C@H]1CO[C@H]2[C@@H]1OC[C@@H]2n1cc(-c2ccccn2)nn1 returned 3T3 cytotox inconclusive, NPR1 antag inconclusive, HEK cytotox 89µM* and FLuc inh inactive.
For COc1ccnc(-c2nnc3ccc(N(C)Cc4ccccc4)nn23)c1 the results were 3T3 cytotox inconclusive, NPR1 antag -10%[70.6 µM], HEK cytotox 56µM* and FLuc inh inactive.
`Cc1ccc(C(=O)N2CCC23Cc2ccccc2NC3=O)cc1` (centres undefined) gave 3T3 cytotox -18%[138 µM], NPR1 antag 0%[70.6 µM], HEK cytotox 100µM* and FLuc inh inactive.
For O=C(Cc1ccsc1)N1CCC(n2cc(-c3nc(-c4ccccc4)no3)nn2)C1 (centres undefined) the results were 3T3 cytotox -27%, NPR1 antag -28%, HEK cytotox inconclusive and FLuc inh 56µM*.
`C[S+](=O)([O-])N1CC2(Cc3ccccc31)CN(C(=O)c1cccc(Cl)c1)C2` gave 3T3 cytotox inconclusive, NPR1 antag 0%, HEK cytotox inconclusive and FLuc inh inactive.
CCNC(=O)c1coc(COc2ccc3c(c2)C(c2cccc(F)c2)N(C(=O)C(C)C)CC3)n1 (centres undefined) was read as 3T3 cytotox inconclusive, NPR1 antag -10%, HEK cytotox 40µM* and FLuc inh inactive.
Screening COCCCNC(=O)c1cccc(-c2ccc(OC)nn2)c1 returned 3T3 cytotox -15%[138 µM] and HEK cytotox -4%[172 µM].
Cc1ccc(-c2cc3c(ccn3Cc3cccnc3)c(C3=CCOCC3)n2)cn1 was read as 3T3 cytotox inconclusive, NPR1 antag -1%[70.6 µM], HEK cytotox 45µM* and FLuc inh inactive.
Cc1ccc(-c2cc(N3CCCN(C(=O)c4cccn4C)CC3)n[nH]2)cc1C was read as 3T3 cytotox inconclusive, NPR1 antag 0%, HEK cytotox inconclusive and FLuc inh inactive.
CN1CCC2(C1)CN(CC1CCOCC1)c1ccc(C(=O)NCCc3ccccc3)cc12 (centres undefined) was read as 3T3 cytotox inconclusive, NPR1 antag 7%[70.6 µM], HEK cytotox inconclusive and FLuc inh inactive.
`CC(=O)NC1(C)CCCN(Cc2cccc(-c3ccc4c(ccn4C)c3)c2)C1` (centres undefined) gave 3T3 cytotox 79µM*, NPR1 antag inconclusive, HEK cytotox 56µM* and FLuc inh inconclusive.
Screening O=C(NC1CC1)C1CCCN1Cc1ccc(-c2cncnc2)cc1 (centres undefined) returned 3T3 cytotox 0% and HEK cytotox inactive.
For Cc1noc(C)c1-c1cnc(Nc2ccc(F)c(Cl)c2)c2c1CCO2 the results were 3T3 cytotox inconclusive, NPR1 antag inconclusive, HEK cytotox 71µM* and FLuc inh 14µM*.
Screening CC(C)(C)CC(=O)N1CCC2(CC1)C(=O)N(CC(=O)Nc1ccc(F)cc1)CN2c1ccccc1 returned 3T3 cytotox inconclusive, NPR1 antag -1%, HEK cytotox inconclusive and FLuc inh inactive.
For O=C(C1CCCN1C(=O)Nc1ccc(Cl)cc1)N1CCC(N2Cc3cccn3C2=O)CC1 (centres undefined) the results were 3T3 cytotox 28µM* and HEK cytotox inconclusive.
For CN(C(=O)c1ccccc1)C1CCCc2ccccc21 (centres undefined) the results were 3T3 cytotox inconclusive, NPR1 antag 0%[70.6 µM], HEK cytotox inconclusive and FLuc inh inactive.
O=C(NCCn1ccn2nc(-c3ccc(F)cc3)cc2c1=O)c1ccoc1 was read as 3T3 cytotox inconclusive, NPR1 antag -13%, HEK cytotox 50µM* and FLuc inh inconclusive.
`CC(C)CN1C(=O)c2ccccc2C(C(=O)Nc2ccc(C(N)=O)cc2)C12CCCCC2` (centres undefined) gave 3T3 cytotox -27%, NPR1 antag 0%, HEK cytotox inconclusive and FLuc inh inactive.
`CCc1ccc(NC(=O)c2ccc3c(c2)N(C)C2CCCCN2C3=O)cc1` (centres undefined) gave 3T3 cytotox inconclusive, NPR1 antag 0%, HEK cytotox inconclusive and FLuc inh 14µM*.
Cc1cc(C)cc(-c2ccc(CN3CCCC3C(=O)NC3CCCC3)cc2)c1 (centres undefined) was read as 3T3 cytotox 22µM* and HEK cytotox 28µM*.
Screening COc1cc(NC(=O)Nc2nc3c(s2)C[C@]2(C)CC[C@@H]4[C@H](OC(=O)[C@H]4C)[C@H]2[C@@H]3C)cc(OC)c1 returned 3T3 cytotox inconclusive, NPR1 antag 8%, HEK cytotox inconclusive and FLuc inh inconclusive.
CC1=C[C@@H](CNC(=O)CN(C)C)[C@H](C(C)C)C[C@H]1Cc1nnc(-c2ccccc2F)o1 was read as 3T3 cytotox 32µM*, NPR1 antag -1%[70.6 µM], HEK cytotox inconclusive and FLuc inh inactive.
`COc1ccc(CC(=O)NC2CCCN(c3cc(-c4ccc(OC)cc4)[nH]n3)C2)cc1` (centres undefined) gave 3T3 cytotox 1%, NPR1 antag 0%, HEK cytotox 5% and FLuc inh inactive.
Screening O=C(COc1ccccc1)Nc1ccc([C@@H](O)[C@H]2COCC(=O)N2Cc2ccc(C(F)(F)F)cc2)cc1 returned 3T3 cytotox inconclusive, NPR1 antag inconclusive, HEK cytotox 40µM* and FLuc inh inactive.
COc1cc(OC)cc(C(=O)N2CCN(c3cc(-c4ccc(Cl)cc4)[nH]n3)CC2)c1 was read as 3T3 cytotox 35µM*, NPR1 antag inconclusive, HEK cytotox inconclusive and FLuc inh inactive.
For O=C(NC1CCN(c2ccnc3ccnn23)C1)c1ccc(Cl)cc1 (centres undefined) the results were 3T3 cytotox inconclusive and HEK cytotox 10µM*.
`CSCCNC(=O)C1CCCN(c2nccc(Nc3ccccc3F)n2)C1` (centres undefined) gave 3T3 cytotox 25µM* and HEK cytotox inconclusive.
`Cc1ccc(NC(=O)c2ccc3c(c2)N(S(C)(=O)=O)CC3)cc1` gave 3T3 cytotox -19%, NPR1 antag inconclusive, HEK cytotox inconclusive and FLuc inh 1.3µM*.
Screening COc1cccc(-c2noc(-c3ccc(NCCn4cccn4)nc3)n2)c1OC returned 3T3 cytotox inconclusive, NPR1 antag inconclusive, HEK cytotox 22µM* and FLuc inh 16µM*.
Screening CNC(=O)c1cc(C2CC2)nc2c1c(C1CCCN1C(=O)c1cccc(OC)c1)nn2C (centres undefined) returned 3T3 cytotox inactive and HEK cytotox 3%.
Screening COc1ccc(CN2Cc3cc(NC(=O)c4cc(OC)cc(OC)c4)ccc3OC(C)C2=O)cc1 (centres undefined) returned 3T3 cytotox inconclusive, NPR1 antag -2%, HEK cytotox 20µM* and FLuc inh inactive.
`O=C(CNC(=O)c1cccc(-c2ccsc2)c1)NCc1ccc(Cl)cc1` gave 3T3 cytotox -17% and HEK cytotox -3%.
For CCOC(=O)[C@@H]1[C@@H](OC)C(=O)N(C)C12CCN(C(=O)C1CCC1)CC2 the results were 3T3 cytotox inconclusive and HEK cytotox -8%.
